Common to all, as to parameters: scale not given: direction of the effect not stated beside the values
Assay [1] has as its target Protein translocase subunit SecA (Escherichia coli (strain K12)) (UniProt P10408). Put plainly: Assay to Identify E. coli SecA ATPase Inhibitors. The class given is functional. The note with it: 30 µM.
The target of assay [2] is T1, Ubiquitin-activating enzyme e1, putative (Leishmania donovani (strain BPK282A1)) (UniProt E9BSI1).
T1 sequence (whole entry): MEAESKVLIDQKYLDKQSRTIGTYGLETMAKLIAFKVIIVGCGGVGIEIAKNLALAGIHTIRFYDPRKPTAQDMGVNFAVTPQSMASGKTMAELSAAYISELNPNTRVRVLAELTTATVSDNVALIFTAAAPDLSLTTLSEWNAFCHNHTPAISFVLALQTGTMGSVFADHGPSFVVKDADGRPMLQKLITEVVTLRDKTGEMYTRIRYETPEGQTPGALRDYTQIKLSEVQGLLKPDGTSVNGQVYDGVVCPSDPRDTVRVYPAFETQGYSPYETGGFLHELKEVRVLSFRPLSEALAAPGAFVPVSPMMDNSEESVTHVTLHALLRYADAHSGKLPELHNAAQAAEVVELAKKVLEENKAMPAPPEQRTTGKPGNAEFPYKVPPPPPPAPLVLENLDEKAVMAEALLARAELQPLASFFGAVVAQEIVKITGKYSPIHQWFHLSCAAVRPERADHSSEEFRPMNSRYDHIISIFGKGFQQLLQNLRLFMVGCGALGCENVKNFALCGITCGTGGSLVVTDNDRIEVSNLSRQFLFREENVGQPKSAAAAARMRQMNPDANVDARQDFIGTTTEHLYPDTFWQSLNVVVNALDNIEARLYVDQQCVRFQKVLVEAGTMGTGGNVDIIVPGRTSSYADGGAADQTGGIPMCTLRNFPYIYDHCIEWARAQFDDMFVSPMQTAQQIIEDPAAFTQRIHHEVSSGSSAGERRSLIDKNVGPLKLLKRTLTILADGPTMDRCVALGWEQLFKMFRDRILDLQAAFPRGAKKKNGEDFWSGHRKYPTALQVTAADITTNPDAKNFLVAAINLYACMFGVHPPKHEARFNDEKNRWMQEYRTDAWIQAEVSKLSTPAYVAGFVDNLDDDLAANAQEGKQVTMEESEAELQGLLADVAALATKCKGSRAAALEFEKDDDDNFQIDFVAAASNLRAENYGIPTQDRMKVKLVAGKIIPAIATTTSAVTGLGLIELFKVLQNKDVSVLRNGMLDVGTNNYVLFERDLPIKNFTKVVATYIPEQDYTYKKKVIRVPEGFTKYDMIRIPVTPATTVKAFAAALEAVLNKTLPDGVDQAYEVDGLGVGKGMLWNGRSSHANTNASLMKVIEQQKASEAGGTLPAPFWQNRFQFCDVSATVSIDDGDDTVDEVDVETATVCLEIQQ
Put plainly: Leishmania donovani Ubiquitin Activating Enzyme (LdE1). It is filed as functional. Conditions: 30 µM.

In assay [3] the target is Sialic acid-binding Ig-like lectin 9 (Homo sapiens) (UniProt Q9Y336). The experiment in a line: Hs-Siglec9 ALPHAscreen SOP 20170721. The note with it: 10 µM. In general terms: Bead proximity is the source of the signal in Alpha formats.
Chain of Sialic acid-binding Ig-like lectin 9 (Homo sapiens) (Q9Y336 whole entry): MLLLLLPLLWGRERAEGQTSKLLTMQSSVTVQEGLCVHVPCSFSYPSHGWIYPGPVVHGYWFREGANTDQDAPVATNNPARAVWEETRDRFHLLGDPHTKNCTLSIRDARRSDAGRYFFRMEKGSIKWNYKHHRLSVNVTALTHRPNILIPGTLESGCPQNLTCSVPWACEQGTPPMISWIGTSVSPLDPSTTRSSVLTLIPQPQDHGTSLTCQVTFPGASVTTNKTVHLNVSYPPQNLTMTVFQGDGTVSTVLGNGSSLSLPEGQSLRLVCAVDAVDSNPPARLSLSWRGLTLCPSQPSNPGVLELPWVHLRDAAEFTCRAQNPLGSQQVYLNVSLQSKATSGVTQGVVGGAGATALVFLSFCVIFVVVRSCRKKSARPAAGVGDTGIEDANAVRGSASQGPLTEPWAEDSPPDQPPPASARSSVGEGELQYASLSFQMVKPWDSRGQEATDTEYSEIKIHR
For assay [4], the system named is Trypanosoma cruzi. Put plainly: Trypanosoma cruzi phosphomannomutase and mannose-1-phosphate guanylyltransferase assay. It is filed as functional. The note with it: 10 µM.
Assay [5] deals with T2, Arginase-2, mitochondrial (Homo sapiens) (UniProt P78540).
T2 sequence (whole entry): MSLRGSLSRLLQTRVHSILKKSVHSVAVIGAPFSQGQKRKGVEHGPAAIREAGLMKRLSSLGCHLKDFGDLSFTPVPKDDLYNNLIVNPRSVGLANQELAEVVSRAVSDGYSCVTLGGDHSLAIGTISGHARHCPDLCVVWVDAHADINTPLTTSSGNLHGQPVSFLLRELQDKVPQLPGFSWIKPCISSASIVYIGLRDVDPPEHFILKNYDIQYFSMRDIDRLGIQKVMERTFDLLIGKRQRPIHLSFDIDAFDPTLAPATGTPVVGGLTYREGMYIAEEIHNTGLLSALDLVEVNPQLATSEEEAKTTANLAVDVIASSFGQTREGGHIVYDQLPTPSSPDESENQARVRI
The experiment in a line: in vitro enzyme assay to detect the production of urea directly proportional to the activity of Arginase II. Also: in the data most compounds retested in dose-response had high values. It is filed as functional. Conditions: 33.3 µM.

Assay [6] deals with T3, Proteasome subunit beta (Trypanosoma cruzi) (UniProt O96673).
T3 sequence (whole entry): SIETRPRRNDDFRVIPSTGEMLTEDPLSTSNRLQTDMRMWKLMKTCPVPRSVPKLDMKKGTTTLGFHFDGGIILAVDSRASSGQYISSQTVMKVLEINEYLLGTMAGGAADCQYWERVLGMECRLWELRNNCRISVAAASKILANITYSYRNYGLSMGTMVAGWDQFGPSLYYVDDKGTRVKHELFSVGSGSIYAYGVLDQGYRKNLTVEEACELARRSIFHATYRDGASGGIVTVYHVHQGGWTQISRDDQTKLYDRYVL
The experiment in a line: Trypanosoma cruzi proteasome chymotrypsin-like activity (TcProtChymo) assay. Also: in the data most compounds retested in dose-response had high values. The class given is functional. The note with it: 9.37 µM.

For assay [7], the species on record is Homo sapiens. The experiment in a line: To identify inhibition of the IFN signalling (Jak-Stat) pathway via expression of an eGFP reporter gene under the control of an IFN-stimulated response element (ISRE) containing MxA promoter. The class given is functional. The note with it: 30 µM. Background: In a reporter assay the amount or activity of a reporter protein is the signal.

The target of assay [8] is T4, Tyrosyl-tRNA synthetase, putative (Trypanosoma cruzi (strain CL Brener)) (UniProt Q4DSP6).
T4 sequence (whole entry): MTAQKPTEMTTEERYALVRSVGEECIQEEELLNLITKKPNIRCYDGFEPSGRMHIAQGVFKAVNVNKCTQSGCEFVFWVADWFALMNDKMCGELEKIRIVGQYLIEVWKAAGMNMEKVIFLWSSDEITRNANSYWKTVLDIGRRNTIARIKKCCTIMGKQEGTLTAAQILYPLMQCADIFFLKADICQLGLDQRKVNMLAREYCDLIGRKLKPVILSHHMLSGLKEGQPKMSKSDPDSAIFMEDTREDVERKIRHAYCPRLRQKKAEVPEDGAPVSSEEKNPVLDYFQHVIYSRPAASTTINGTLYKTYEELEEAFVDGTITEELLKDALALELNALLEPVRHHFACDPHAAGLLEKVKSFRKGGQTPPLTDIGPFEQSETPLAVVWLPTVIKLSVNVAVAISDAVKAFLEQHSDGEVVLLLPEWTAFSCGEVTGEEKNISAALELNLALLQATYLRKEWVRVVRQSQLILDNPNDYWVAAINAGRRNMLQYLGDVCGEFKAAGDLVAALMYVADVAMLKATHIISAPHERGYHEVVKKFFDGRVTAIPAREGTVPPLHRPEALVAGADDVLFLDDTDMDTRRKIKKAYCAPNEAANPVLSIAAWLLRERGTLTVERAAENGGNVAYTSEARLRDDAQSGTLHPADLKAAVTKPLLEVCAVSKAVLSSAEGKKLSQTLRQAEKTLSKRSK
Put plainly: Trypanosoma cruzi tyrosyl tRNA synthetase (TcYRS) _High Tyrosine SOP. Also: in the data most compounds retested in dose-response had high values. The class given is functional. The note with it: 30 µM.

Assay [9] deals with T4, Tyrosyl-tRNA synthetase, putative (Trypanosoma cruzi (strain CL Brener)). The experiment in a line: Trypanosoma cruzi tyrosyl tRNA synthetase (TcYRS) SOP. The class given is functional. The note with it: 30 µM.
The target of assay [10] is Chromo domain-containing protein 1 (Saccharomyces cerevisiae (strain ATCC 204508 / S288c) (Baker's yeast)) (UniProt P32657). The experiment in a line: ScCHD-1 Enzyme Inhibition Assay. Also: in the data most compounds retested in dose-response had high values. The class given is functional. The note with it: 30 µM.
Chain of Chromo domain-containing protein 1 (Saccharomyces cerevisiae (strain ATCC 204508 / S288c) (Baker's yeast)) (P32657 whole entry, the tested form may be a part): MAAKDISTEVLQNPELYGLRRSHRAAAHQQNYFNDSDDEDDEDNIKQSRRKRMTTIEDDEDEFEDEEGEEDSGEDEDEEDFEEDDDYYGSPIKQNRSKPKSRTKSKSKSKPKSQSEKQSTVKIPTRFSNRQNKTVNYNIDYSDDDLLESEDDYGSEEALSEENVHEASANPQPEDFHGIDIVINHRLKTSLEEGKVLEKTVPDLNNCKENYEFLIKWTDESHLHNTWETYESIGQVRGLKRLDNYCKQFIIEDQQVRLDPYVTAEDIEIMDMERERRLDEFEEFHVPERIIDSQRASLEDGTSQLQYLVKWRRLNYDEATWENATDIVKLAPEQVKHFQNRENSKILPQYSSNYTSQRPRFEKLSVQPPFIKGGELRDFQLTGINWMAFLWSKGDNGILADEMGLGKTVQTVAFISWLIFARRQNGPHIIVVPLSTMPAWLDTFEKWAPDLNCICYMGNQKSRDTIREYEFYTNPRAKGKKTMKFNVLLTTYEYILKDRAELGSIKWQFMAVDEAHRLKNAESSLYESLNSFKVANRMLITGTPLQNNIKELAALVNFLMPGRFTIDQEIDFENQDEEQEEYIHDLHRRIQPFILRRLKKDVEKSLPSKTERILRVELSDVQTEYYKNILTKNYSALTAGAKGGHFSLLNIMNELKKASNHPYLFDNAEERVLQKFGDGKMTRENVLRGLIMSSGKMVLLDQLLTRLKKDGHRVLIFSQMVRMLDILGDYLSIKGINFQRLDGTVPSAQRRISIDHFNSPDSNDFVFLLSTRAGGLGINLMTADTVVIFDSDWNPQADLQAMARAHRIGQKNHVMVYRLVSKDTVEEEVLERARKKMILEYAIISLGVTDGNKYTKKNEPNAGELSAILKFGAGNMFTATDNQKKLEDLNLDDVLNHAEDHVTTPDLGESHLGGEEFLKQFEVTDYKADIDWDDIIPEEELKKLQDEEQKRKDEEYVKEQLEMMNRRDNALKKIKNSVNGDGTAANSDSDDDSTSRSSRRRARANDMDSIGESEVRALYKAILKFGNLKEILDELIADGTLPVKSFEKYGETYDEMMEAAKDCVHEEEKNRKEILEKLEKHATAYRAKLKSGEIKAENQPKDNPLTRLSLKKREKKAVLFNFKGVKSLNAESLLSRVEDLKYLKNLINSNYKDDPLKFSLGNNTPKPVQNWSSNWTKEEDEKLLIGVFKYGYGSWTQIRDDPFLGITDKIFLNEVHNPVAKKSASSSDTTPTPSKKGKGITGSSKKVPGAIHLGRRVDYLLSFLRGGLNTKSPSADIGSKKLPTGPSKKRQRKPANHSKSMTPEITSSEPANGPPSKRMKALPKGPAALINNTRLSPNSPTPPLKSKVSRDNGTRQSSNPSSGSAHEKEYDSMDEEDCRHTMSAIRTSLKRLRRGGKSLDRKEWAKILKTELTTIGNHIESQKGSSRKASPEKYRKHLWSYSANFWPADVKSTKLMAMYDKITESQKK

For some assays here: Entries with a potency or affinity are not part of this list.

Chain of Protein translocase subunit SecA (Escherichia coli (strain K12)) (P10408 whole entry): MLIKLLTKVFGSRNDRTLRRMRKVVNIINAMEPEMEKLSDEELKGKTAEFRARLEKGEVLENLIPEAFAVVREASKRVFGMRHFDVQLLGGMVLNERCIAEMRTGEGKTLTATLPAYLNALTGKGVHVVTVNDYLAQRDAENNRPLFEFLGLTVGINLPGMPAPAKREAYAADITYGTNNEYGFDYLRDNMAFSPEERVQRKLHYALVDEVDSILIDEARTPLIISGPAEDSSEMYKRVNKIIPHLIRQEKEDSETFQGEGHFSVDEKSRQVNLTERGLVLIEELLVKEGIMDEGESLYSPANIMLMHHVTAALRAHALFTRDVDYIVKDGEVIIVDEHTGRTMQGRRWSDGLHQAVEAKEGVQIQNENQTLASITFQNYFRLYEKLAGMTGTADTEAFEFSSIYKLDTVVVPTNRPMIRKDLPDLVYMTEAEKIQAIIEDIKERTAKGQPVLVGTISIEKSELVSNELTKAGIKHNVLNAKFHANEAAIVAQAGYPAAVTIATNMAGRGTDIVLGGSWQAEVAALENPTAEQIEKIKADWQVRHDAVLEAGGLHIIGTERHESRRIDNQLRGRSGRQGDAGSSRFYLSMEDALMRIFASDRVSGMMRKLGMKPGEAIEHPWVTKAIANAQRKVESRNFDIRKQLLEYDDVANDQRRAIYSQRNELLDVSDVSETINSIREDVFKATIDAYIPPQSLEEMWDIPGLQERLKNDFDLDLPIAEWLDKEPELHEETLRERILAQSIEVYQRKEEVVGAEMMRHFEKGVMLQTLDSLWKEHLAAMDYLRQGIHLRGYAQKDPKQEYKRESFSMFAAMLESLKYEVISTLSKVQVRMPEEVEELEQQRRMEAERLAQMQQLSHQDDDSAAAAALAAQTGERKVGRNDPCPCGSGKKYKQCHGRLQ

Turning to `Cc1ccccc1N1CC2(CCN(S(=O)(=O)c3cccs3)C2)CC1=O` (stereo not given), the Percent Effect is -1.18% in [1]; 24.7% in assay [2]; -0.756% in assay [3]; 0% in [4]; -15.5% in assay [5]; 8.67% in assay [6]. For the same compound, the Percent Effect in assay [7] was 10.2%; in assay [8] it was 5.8%; in [9], 2.5%; in [10], -9.98%.
As to `C[C@]1(O)CCN(Cc2cncs2)C[C@@H]1Oc1cccc(F)c1`, the Percent Effect was 0.894% in [1]; 4% in assay [2]; 6.06% in assay [3]; -4.93% in [4]; 3.1% in [5]; -1.64% in assay [6]. Besides, the Percent Effect in assay [7] is 14.1%; in assay [8], 1.06%; in [9] it was 2.5%; in [10], -19.6%.
`CCN(CC1CCOC1)C(=O)Nc1ccc(-n2cncn2)nc1` (stereo not given): the Percent Effect in [1] is -3.32%; in [2] it was 5.13%; in [3], -0.956%; in [4], -12.7%; in [5], 0%; in assay [6], 9.3%. Moreover, the Percent Effect was 5.11% in [7], 4.31% in assay [8], 10.8% in [9] and -5.86% in [10].
`Cc1noc(C2CCN(C(=O)CN(C)c3ccc(Cl)cn3)CC2)n1`: the Percent Effect in assay [1] is -1.77%; in assay [2] it was 12.8%; in [3] it was -5.03%; in [4] it was 4.6%; in assay [5], 6.56%; in [6], 8.11%. For the same compound, the Percent Effect in [7] was 3.6%; in assay [8] it was 8.13%; in [9], 20.5%; in assay [10], -1.95%.
With `CNC(=O)CN1CCCC12CCN(C(=O)c1ccsc1)CC2`, the Percent Effect was -4.84% in assay [1]; 27.3% in assay [2]; 3.61% in assay [3]; 3.94% in assay [4]; -1.83% in assay [5]; 5.06% in assay [6]. Besides, the Percent Effect in assay [7] was 1.81%; in assay [8] it was 6.76%; in assay [9] it was -92.5%; in assay [10], -11.2%.
Consider `COc1ccc(OC)c(C2CCN(Cc3nc(C)n4ccccc34)C2)c1` (stereo not given), for which the Percent Effect in assay [1] was -4.56%; in assay [2] it was -2.7%; in assay [3], 16.9%; in [4], 2.81%; in [5] it was 17.1%; in assay [6], 17.8%. For the same compound, the Percent Effect in assay [7] was 17.9%; in [8], 13.3%; in assay [9], 26.8%; in assay [10], -3.48%.
In the case of `O=C1NC2(CCN(Cc3cccnc3)CC2)CC1c1ccncc1` (stereo not given), the Percent Effect is -3.31% in assay [1]; 6.49% in assay [2]; -5.51% in [3]; -7.69% in [4]; -0.405% in [5]; 19% in assay [6]. The Percent Effect in assay [7] was -18.7%; in assay [8] it was 1.58%; in [9], 10.3%; in [10], 4.74%.
For the compound `COc1c(CNC2CCSc3ccc(F)cc32)c(C)nn1C` (stereo not given), the Percent Effect in [1] is 0.667%; in assay [2], 13%; in [3] it was 7.38%; in [4], -0.373%; in [5], -12.5%; in [6] it was 10.9%. For the same compound, the Percent Effect in assay [7] is 64.7%; in assay [8] it was 5.88%; in assay [9] it was 11.8%; in [10], -4.85%.
Turning to `c1cnn(CC2CN(Cc3noc(C4CC4)n3)CCO2)c1` (stereo not given), the Percent Effect is -9.46% in [1]; 16% in assay [2]; 4.59% in assay [3]; 1.81% in assay [4]; -3.1% in [5]; 10.8% in [6]. Moreover, the Percent Effect in [7] was 7.98%; in [8] it was 3.68%; in assay [9] it was 7.69%; in assay [10] it was -6.72%.
`CCN1CCN(CC(C)(O)c2cccc(C(F)(F)F)c2)CC1` (stereo not given): the Percent Effect in [1] is -5.15%; in assay [2], 5.2%; in assay [3] it was 14.6%; in assay [4], -3.92%; in [5] it was -3.48%; in assay [6], 0.175%. Besides, the Percent Effect in assay [7] was -14.6%; in [8], 2.94%; in [9], -2.35%; in assay [10], -0.754%.
Turning to `CCc1n[nH]c(C2CN(C(=O)c3nc(C)n4ccccc34)CCO2)n1` (stereo not given), the Percent Effect is -2.26% in [1]; 13% in assay [2]; 11.1% in assay [3]; -1.49% in assay [4]; 10% in assay [5]; 9.82% in assay [6]. Besides, the Percent Effect was -10.3% in [7], 4.9% in assay [8], 16.5% in assay [9] and -11% in assay [10].

The record behind these values is ChEMBL document CHEMBL3988442, “University of Dundee, Small-Polar-MMV Screening Library” (2021).
